# Test results reported in ChEMBL document CHEMBL3433997, “St. Jude Leishmania screening dataset” (2016).
# Assays:
# Type in all cases: functional
# [1] = biological target: Solute carrier family 2, facilitated glucose transporter member 1 (Homo sapiens) (UniProt P11166); test: ST_JUDE_LEISH: Cytotoxicity at 2uM final concentration against transgenic Leishmania Mexicana promastigotes LmGLUT1 that are glucose transport deficient and complemented with the human glucose transporter GLUT1. Activity is measured by DNA content using SYBR green in vitro
# [2] = biological target: Hexose transporter 1 (Plasmodium falciparum) (UniProt O97467); test: ST_JUDE_LEISH: Cytotoxicity at 2uM final concentration against transgenic Leishmania Mexicana promastigotes LmPfHT that are glucose transport deficient and complemented with the Plasmodium falciparum hexose transporter. Activity is measured by DNA content using SYBR green in vitro
# [3] = biological target: Glucose transporter (Leishmania mexicana) (UniProt O61059); test: ST_JUDE_LEISH: Cytotoxicity at 2uM final concentration against transgenic Leishmania Mexicana promastigotes LmGT2 that are glucose transport deficient and complemented with the L. Mexicana glucose transporter 2. Activity is measured by DNA content using SYBR green in vitro
# Chain of Solute carrier family 2, facilitated glucose transporter member 1 (Homo sapiens) (P11166 whole entry): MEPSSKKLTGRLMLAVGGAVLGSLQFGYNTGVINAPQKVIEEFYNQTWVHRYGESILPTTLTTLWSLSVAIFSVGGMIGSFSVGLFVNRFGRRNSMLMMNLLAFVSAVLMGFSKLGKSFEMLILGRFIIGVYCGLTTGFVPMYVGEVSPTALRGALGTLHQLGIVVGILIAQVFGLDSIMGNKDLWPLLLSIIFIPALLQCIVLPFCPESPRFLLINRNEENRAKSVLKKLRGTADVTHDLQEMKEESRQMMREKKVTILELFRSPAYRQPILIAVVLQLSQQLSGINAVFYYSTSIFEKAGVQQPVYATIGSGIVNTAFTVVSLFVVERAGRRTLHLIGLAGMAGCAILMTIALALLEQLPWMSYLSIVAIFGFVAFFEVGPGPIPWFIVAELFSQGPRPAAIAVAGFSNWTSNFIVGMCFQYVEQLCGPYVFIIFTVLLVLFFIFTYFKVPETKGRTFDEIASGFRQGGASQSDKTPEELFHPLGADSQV
Structure (SMILES),inhibition [1],inhibition [2],inhibition [3]
Cc1ccnc2nc(C(=O)Nc3cc(Cl)ccc3N3CCOCC3)nn12,5.13%,5.74%,5.36%
CNC(=O)COC(=O)c1c2c(nc3ccccc13)C(=Cc1ccc3c(c1)OCO3)CCC2,1.88%,-1.19%,0.04%
Cc1ccc(-c2csc(C)n2)c(C)c1,1.21%,2.19%,2.4%
Cc1cccc2nc(-c3ccc(-c4ccc(NC(=O)Nc5ccc(Cl)c(Cl)c5)cc4)s3)[nH]c12,1.5%,1.27%,-6.86%
CN(C)CCN(C)Cc1ccc(-c2ccc(NC(=O)c3cccc(C#N)c3)cc2)cc1,3.64%,2.58%,0.19%
Cc1ccc2nc3sc(C(=O)NCCCN4CCC(N5CCCCC5)CC4)cc3cc2c1,-0.92%,3.13%,3.19%
O=[N+]([O-])c1cccc(CNC2CCN(Cc3ccc(C(F)(F)F)cc3)CC2)c1,2.18%,2.08%,3.71%
O=C(/C=C/c1ccc(Cl)c(Cl)c1)N1CCC(CCCN2CCC(c3c[nH]c4ccc(O)cc34)CC2)CC1,25.3%,17.4%,14%
COc1ccc2nccc([C@@H](O)CN3CCC(NC(=O)/C=C/c4ccc5[nH]c(=O)ccc5c4)CC3)c2c1,2.93%,1.78%,2.05%
CC(C)c1ccc(NC(=O)c2cccc(CN3CCCN(CC4CCCCC4)CC3)c2)cc1,11.7%,7.21%,9.65%
CCN1CCN(C(=O)NC(C(=O)N2CCCC(COc3ccc(Cc4ccccc4)cc3)C2)c2cccs2)C(=O)C1=O (stereo unspecified),3.59%,3.3%,4.28%
O=C(/C=C/c1ccc(Cl)c(Cl)c1)NCCCCN1CCC(c2c[nH]c3ccccc23)CC1,-2.39%,0.39%,-0.01%
Cc1ccc2c(OCCN3CCC(Cc4ccc5c(c4)NC(=O)CO5)CC3)cc(F)cc2n1,3.49%,2.13%,0.63%
COc1cc(C=CC(=O)N2CCC(CCN3CCC(c4c[nH]c5ccccc45)CC3)CC2)cc(OC)c1,4.99%,6.56%,3.47%
Cc1cccc(Nc2nc(N[C@@H]3CCCNC3)nc3cc[nH]c(=O)c23)c1,92.3%,85.2%,83.4%
N#Cc1ccc(-c2ccc(OCC(O)CN3CCCN(C(=O)C(c4ccc5c(c4)OCO5)N4CCN(C/C=C/c5ccccc5)CC4)CC3)cc2)cc1 (stereo unspecified),4.32%,2.9%,2.95%

Structure (SMILES),inhibition [1],inhibition [2],inhibition [3]
CCc1cn2c3c(cc(C(=O)N[C@@H](Cc4cccc(Cl)c4)[C@H](O)CNC4CCOCC4)cc13)N(C)S(=O)(=O)CC2,2.87%,-0.33%,1.44%
CC(C)C(=O)NC(c1cccs1)c1cc(Cl)c2cccnc2c1O (stereo unspecified),1.65%,1.13%,-0.45%
Cc1ccc2c(c1)c(-c1ccccc1)c(-c1ccccc1)n2CC(O)CN1CCN(CC=Cc2ccccc2)CC1 (stereo unspecified),0.38%,1.97%,0.7%
CN(CCN1CCCC1)c1nc2cc(-n3cnc4cc(-c5ccc(Cl)cc5)sc4c3=O)ccc2[nH]1,0.93%,0.75%,1.45%
c1ccc(-c2cc(NCCCn3ccnc3)nc(-c3cccnc3)n2)cc1,2.2%,3.19%,0.94%
Cn1cnc(CCNC(=O)c2cccc(-c3ccc(-c4nc5cc(F)ccc5[nH]4)cc3)c2)c1,1.27%,1.88%,0.3%
CN(C)Cc1cc2c(O)c(Cc3ccccc3)ccc2o1,2.65%,4.63%,3.94%
N[C@@H](Cc1ccc(O)cc1)C(=O)NC(c1ccccc1)c1c(O)ccc2ccccc12 (stereo partly specified),-0.12%,-0.91%,-0.99%
CCN(CC)CCN(Cc1ccc(-c2ccc(Cl)s2)cc1)C(=O)Cn1c(CCc2cccc(F)c2F)nc(=O)c2ccccc21,3.75%,3.7%,2.15%
CC(C)(C)CCN1CCC(CNC(=O)c2cc(-c3cccc(C(F)(F)F)c3)cs2)C1 (stereo unspecified),3.1%,2.95%,-0.8%
CO/C(=C\C=C\c1cc2cc(Cl)c(Cl)cc2[nH]1)C(=O)NCCCN(C)CCN(C)c1ccccc1,4.46%,3%,1.47%
CN1CCCN(Cc2ccc(-c3cccc(NC(=O)c4cccc(C#N)c4)c3)cc2)CC1,8.55%,4.85%,5.62%
CC1(C)N=C(N)N=C(N)N1O,-0.13%,1.38%,0.94%
FC(F)(F)c1cc(Nc2ccc(Oc3ccccc3)cc2)c2cc(-c3ccncc3)ccc2n1,-0.25%,0.41%,-0.05%
c1ccc(CN2CCC(NCc3ccccc3-c3ccc(CNCc4ccc5c(c4)OCO5)cc3)CC2)cc1,11.8%,10.4%,9.54%
Cc1ccc(Cc2cnc(CN3CCCCC3)c(O)c2)cc1,-1.22%,-2.99%,0.07%
